A short description of the assay: HEK293T cytotoxicity, dose response, cytotoxicity control for miR-122 modulator project, cell-based, activator set, cherry-pick (AID 720690). To be noted: HEK293T viability, CellTiter-Glo luminescence, 48 h; series mostly up to 26 µM. Background: ATP-based viability assays read luminescence as a measure of living cells.

Entries with a potency or affinity are not part of this list. Calls of active or inactive are those of the source.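 How the source made its calls: active means every repeat run showing a signal drop whose fitted half-maximal concentration is at most twice the top tested concentration; inconclusive means repeat runs disagree, or flat partial drop, or poor fit; inactive means the rest.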

With `CNC(=O)C[C@@H]1CC[C@@H]2[C@H](COc3ccc(NC(=O)NC(C)C)cc3C(=O)N2C)O1`, the compound was classed as inactive.
The same measure for `CN1C(=O)c2cc(NC(=O)Cc3ccccc3)ccc2OC[C@H]2O[C@@H](CC(=O)NCc3ccc(Cl)cc3)CC[C@@H]21`: “inactive”; for `CCCNC(=O)Nc1ccc2c(c1)C(=O)N(C)[C@@H]1CC[C@H](CC(=O)NCC3CCCCC3)O[C@H]1CO2`: “inactive”; for `C/C=C/c1ccc([C@H]2[C@@H](CO)N(C(=O)CC)[C@H]2CNC(=O)CC)cc1`: “inactive”.
`C/C=C/c1ccc([C@@H]2[C@@H](CO)N[C@@H]2CN(CC)C(=O)CN2CCOCC2)cc1`: the outcome was inactive.
Take `C/C=C/c1ccc([C@@H]2[C@@H](CO)N(C(=O)Cc3cccnc3)[C@H]2CNC(C)=O)cc1`: the call was inactive.
The same measure for `CC(C)CC#Cc1ccc2c(c1)O[C@H](CN(C)C(=O)c1cnccn1)[C@H](C)CN([C@H](C)CO)S2(=O)=O`: “inactive”; for `COc1cc(NC(=O)c2c(F)c(F)c(F)c(F)c2F)c(OC)cc1Cl`: “inactive”.
To `COCC(=O)NC[C@@H]1[C@H](c2ccc(C3=CCCC3)cc2)[C@@H](CO)N1C(=O)C1CC1` belongs “inactive”; to `CN1C(=O)c2cc(NC(=O)c3ccc4c(c3)OCO4)ccc2OC[C@@H]2O[C@@H](CC(=O)O)CC[C@@H]21`, “inactive”; to `CC(=O)N1[C@H](CN(C(=O)c2ccc(F)cc2)C(C)C)[C@H](c2ccccc2)[C@@H]1CO`, “inactive”.
As for `Cc1ccc(-c2nnn(CC(=O)N(CC(=O)NCC3CCCO3)c3ccccc3)n2)o1` (stereo not given), the compound was called inactive.
For the compound `CC(C)Oc1ccc(CNCCC2(C(C)C)CCOC(C)(C)C2)cc1` (stereo not given), the call was inactive.
The same measure for `CN1C(=O)c2cc(NC(=O)c3cccc(F)c3)ccc2OC[C@@H]2O[C@@H](CC(=O)Nc3ccccc3)CC[C@@H]21`: “inactive”.
To `CN1C(=O)c2cc(NC(=O)c3cccs3)ccc2OC[C@H]2O[C@H](CC(=O)NCCN3CCCCC3)CC[C@H]21` belongs “inactive”; to `CO[C@@H]1CN(C)C(=O)c2ccc(NC(=O)Nc3ccc(C(F)(F)F)cc3)cc2OC[C@H](C)NC[C@H]1C`, “inactive”; to `C/C=C/c1ccc([C@H]2[C@@H](CO)N(Cc3ccccn3)[C@H]2CNC(C)=O)cc1`, “inactive”.
In the case of `CCCC(=O)Nc1ccc2c(c1)C(=O)N(C)[C@H]1CC[C@@H](CC(=O)NCCN3CCCCC3)O[C@H]1CO2`, the compound was called inactive.
To `C/C=C/c1ccc([C@H]2[C@@H](CO)N(C(=O)NC(C)C)[C@H]2CN(C)C(=O)CC)cc1` belongs “inactive”.
To `C/C(=N\Nc1cc(N2CCCCC2)nc(C)n1)c1ccc(Br)cc1` belongs “inactive”.
Regarding `C[C@@H]1CCCCO[C@H](CN(C)CC2CCCCC2)[C@H](C)CN([C@H](C)CO)C(=O)c2cc(NC(=O)Nc3ccc4c(c3)OCO4)ccc2O1`, the call was inactive.
To `CNC(=O)C[C@H]1CC[C@@H]2[C@H](COc3ccc(NC(=O)NC(C)C)cc3C(=O)N2C)O1` belongs “inactive”; to `COCC(=O)N1C[C@H]2[C@@H](c3ccccc31)[C@H](CO)N2C(=O)Nc1ccccc1Cl`, “inactive”.
The same measure for `CN(C)CCCNC(=O)C[C@@H]1CC[C@H]2[C@H](COc3ccc(NC(=O)c4cccc(F)c4)cc3C(=O)N2C)O1`: “inactive”; for `O=C(NC[C@H]1N[C@H](CO)[C@@H]1c1ccc(-c2ccccc2F)cc1)c1ccccc1`: “inactive”; for `Nc1ccc(Oc2ccc(Br)cc2)cc1`: “inactive”.
The same measure for `COC(=O)c1c(N)nc(C)n1-c1ccc(OC)cc1`: “inactive”; for `CN1C(=O)c2cc(NC(=O)c3cccs3)ccc2OC[C@H]2O[C@@H](CC(=O)N3CCCCC3)CC[C@H]21`: “inactive”; for `CC(=O)Nc1ccc2c(c1)C(=O)N(C)[C@@H]1CC[C@@H](CC(=O)NCc3ccc(Cl)cc3)O[C@H]1CO2`: “inactive”.
On to `Cc1cc(C)cc(NC(=O)Nc2ccc3c(c2)C(=O)N(C)[C@@H]2CC[C@H](CC(=O)O)O[C@@H]2CO3)c1`, for which the call was inactive.
With `COc1ccc(C#Cc2ccc3c(c2)O[C@H](CN(C)C(=O)CN2CCOCC2)[C@H](C)CN([C@H](C)CO)S3(=O)=O)cc1`, the result was inactive.
As for `CNC(=O)C[C@@H]1CC[C@H]2[C@@H](COc3ccc(NC(=O)C(C)C)cc3C(=O)N2C)O1`, the call was inactive.
The same measure for `CC(C)NC(=O)N1C[C@@H]2[C@H](c3ccccc31)[C@H](CO)N2Cc1ccccc1`: “inactive”.
As to `Cc1cnc(NC(=O)c2cc3c(C)nn(-c4ccccc4)c3s2)s1`, the call was inactive.
The same measure for `COCC(=O)Nc1ccc2c(c1)C(=O)N(C)[C@H]1CC[C@@H](CC(=O)NCCCN(C)C)O[C@H]1CO2`: “inactive”.

The record behind these values is PubChem BioAssay AID720690 (Broad Institute, 2013).
